Data: PubChem BioAssay (Tox21)
Results filed as inconclusive are left out. Activity calls are given as the source filed them. Unless noted, calls come from the whole dose curve; as a rule, active = well fitted curve in the direction sought with a large enough effect in the repeat runs; inconclusive = weak or mixed curves; inactive = no such curve, though single readings can be large; an effect the other way counts as inactive or inconclusive.

How the values were obtained:
[1] = qHTS assay to test for compound auto fluorescence at 535 nm (green) in HEK293 cells (AID 720680)
[2] = qHTS assay to test for compound auto fluorescence at 460 nm (blue) in HEK293 cell free culture (AID 720681)
Summary of the method: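 Blue fluorescence (Ex 405/Em 460 nm, triamterene-equivalent) was read immediately after pin transfer of compound or DMSO into medium (DMEM, 10% FBS) without cells.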

[3] = qHTS assay to test for compound auto fluorescence at 535 nm (green) in HEK293 cell free culture (AID 720682)
Summary of the method: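 Compounds were pin-transferred into cell-free DMEM with 10% FBS, and green fluorescence was read at excitation 485 nm and emission 535 nm. Intensities were expressed as fluorescein-equivalent values.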

[4] = qHTS assay to test for compound auto fluorescence at 590 nm (red) in HepG2 cell free culture (AID 720684)
Summary of the method: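 Steps: dispense MEM/10% FBS medium, no cells; pin compound or DMSO vehicle; read red channel, Ex/Em 540/590 nm. Output given as Rose Bengal sodium equivalents.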

[5] = qHTS assay to test for compound auto fluorescence at 460 nm (blue) in HepG2 cell free culture (AID 720685)
Summary of the method: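 Compound (23 nL) or DMSO pinned into cell-free MEM with 10% FBS; blue fluorescence read at 405/460 nm excitation/emission, expressed as auto-fluorescence equivalency to triamterene.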

[6] = qHTS assay to test for compound auto fluorescence at 535 nm (green) in HepG2 cell free culture (AID 720686)
[7] = qHTS assay to test for compound auto fluorescence at 460 nm (blue) in HepG2 cells (AID 720687)
Summary of the method: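 Blue-channel autofluorescence (Ex/Em 405/460 nm, triamterene-equivalent) was measured after 1 hr compound exposure at 37 C, 5% CO2. Cells were HepG2, plated overnight at 37 C in MEM plus 10% FBS.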

[8] = qHTS assay to identify small molecule antagonists of the glucocorticoid receptor (GR) signaling pathway - cell viability counter screen (AID 720693); note: nearly all actives have a fitted effect of over 55% in size
[9] = qHTS assay to identify small molecule antagonists of the androgen receptor (AR) signaling pathway - cell viability counter screen (AID 743033; note: nearly all actives have a fitted effect of over 45% in size)
[10] = target: Glucocorticoid receptor (Homo sapiens) (UniProt P04150); assay: qHTS assay to identify small molecule agonists of the glucocorticoid receptor (GR) signaling pathway (AID 720691; active = well fitted activation curve with a large enough effect in the signal ratio in the repeat runs, not every such curve was filed as active; the % refers to the signal ratio)
Summary of the method: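 Reporter read-out: fluorescence intensity following 2 h room-temperature LiveBLAzer B/G FRET substrate loading. Prior step: GR-bla HeLa cells held 4 h, then treated 18 h at 37 C.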

[11] = target: Glucocorticoid receptor (Homo sapiens) (UniProt P04150); assay: qHTS assay to identify small molecule antagonists of the glucocorticoid receptor (GR) signaling pathway (AID 720692; active = well fitted inhibition curve with a large enough effect in the signal ratio in the repeat runs, not every such curve was filed as active; the % refers to the signal ratio)
Summary of the method: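 Dexamethasone (5 nM final) stimulated a stably integrated GRE-beta-lactamase reporter in HeLa cells during 18 h co-incubation with compounds; signal was quantified as fluorescence intensity of B/G FRET substrate after 2 h.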

[12] = qHTS assay for identifying genotoxic compounds that show differential cytotoxicity against isogenic chicken DT40 cell lines with known DNA damage response pathways - wild type cell line (AID 743012); note: nearly all actives have a fitted effect of over 60% in size
Summary of the method: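 Using parental DT40 (300 cells/well), compounds delivered in DMSO incubate 40 h at 37 C/5% CO2. CellTiter-Glo reagent then stands 30 min at room temperature, and luminescence gives cell viability.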

[13] = qHTS assay for identifying genotoxic compounds that show differential cytotoxicity against isogenic chicken DT40 cell lines with known DNA damage response pathways - Rev3 mutant cell line (AID 743014); note: nearly all actives have a fitted effect of over 55% in size
[14] = qHTS assay for identifying genotoxic compounds that show differential cytotoxicity against isogenic chicken DT40 cell lines with known DNA damage response pathways - Rad54/Ku70 mutant cell line (AID 743015); note: nearly all actives have a fitted effect of over 60% in size
[15] = qHTS assay to identify small molecule antagonists of the androgen receptor (AR) signaling pathway using the MDA cell line - cell viability counter screen (AID 743041; note: nearly all actives have a fitted effect of over 45% in size)
Summary of the method: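 Cells were plated at 3,000 per well and left 5 h. Compounds in DMSO were then pinned in, followed by R1881. After 16 h at 37C, CellTiter-Fluor fluorescence gave viability.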

[16] = target: Androgen receptor (Homo sapiens) (UniProt P10275); assay: qHTS assay to identify small molecule antagonists of the androgen receptor (AR) signaling pathway (AID 743035; active = well fitted inhibition curve with a large enough effect in the signal ratio in the repeat runs, not every such curve was filed as active; the % refers to the signal ratio)
Summary of the method: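 Using qHTS, AR-UAS-bla GripTite HEK293 cells received compound, then R1881, and were cultured 16 h at 37C/5% CO2 before a 2 h room-temperature LiveBLAzer B/G FRET substrate step and fluorescence measurement.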

[17] = target: Androgen receptor (Homo sapiens) (UniProt P10275); assay: qHTS assay to identify small molecule agonists of the androgen receptor (AR) signaling pathway using the MDA cell line (AID 743040; note: nearly all actives have a fitted effect of over 20% in size)
Summary of the method: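 Cells plated, 5 h at 37C/0% CO2; compound or DMSO pinned; 16 h at 37C; ONE-Glo added; luminescence measured after 30 min at room temperature. Reporter line: MDA-kb2 with MMTV-luciferase responsive to AR and GR.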

[18] = target: Androgen receptor (Homo sapiens) (UniProt P10275); assay: qHTS assay to identify small molecule antagonists of the androgen receptor (AR) signaling pathway using the MDA cell line (AID 743042; note: nearly all actives have a fitted effect of over 55% in size)
Summary of the method: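 Antagonist mode: compounds plus R1881 agonist added to MDA-kb2 AR-luc cells, incubated 16 h at 37C. Luciferase reporter luminescence quantified, with multiplexed CellTiter-Fluor readout for cell viability.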

[19] = qHTS assay to test for compound auto fluorescence at 590 nm (red) in HEK293 cell free culture (AID 720683)
Summary of the method: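 Red-channel autofluorescence of compounds in culture medium (DMEM, 10% FBS), no cells, measured at 540/590 nm. Rose Bengal sodium is the reference fluorophore for equivalence.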

[20] = target: Androgen receptor (Homo sapiens) (UniProt P10275); assay: qHTS assay to identify small molecule agonists of the androgen receptor (AR) signaling pathway (AID 743036; active = well fitted activation curve with a large enough effect in the signal ratio in the repeat runs, with a control signal flat, not every such curve was filed as active; the % refers to the signal ratio)
Summary of the method: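 Activation was read as beta-lactamase FRET signal from LiveBLAzer B/G substrate, added for 2 h at room temperature. Before that, GeneBLAzer AR-UAS-bla GripTite (HEK293) cells had 16 h compound exposure at 37C.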
% is set by controls: 0 for no effect and ±100 for the full control effect.

Chain of Glucocorticoid receptor (Homo sapiens) (P04150 whole entry, looked up): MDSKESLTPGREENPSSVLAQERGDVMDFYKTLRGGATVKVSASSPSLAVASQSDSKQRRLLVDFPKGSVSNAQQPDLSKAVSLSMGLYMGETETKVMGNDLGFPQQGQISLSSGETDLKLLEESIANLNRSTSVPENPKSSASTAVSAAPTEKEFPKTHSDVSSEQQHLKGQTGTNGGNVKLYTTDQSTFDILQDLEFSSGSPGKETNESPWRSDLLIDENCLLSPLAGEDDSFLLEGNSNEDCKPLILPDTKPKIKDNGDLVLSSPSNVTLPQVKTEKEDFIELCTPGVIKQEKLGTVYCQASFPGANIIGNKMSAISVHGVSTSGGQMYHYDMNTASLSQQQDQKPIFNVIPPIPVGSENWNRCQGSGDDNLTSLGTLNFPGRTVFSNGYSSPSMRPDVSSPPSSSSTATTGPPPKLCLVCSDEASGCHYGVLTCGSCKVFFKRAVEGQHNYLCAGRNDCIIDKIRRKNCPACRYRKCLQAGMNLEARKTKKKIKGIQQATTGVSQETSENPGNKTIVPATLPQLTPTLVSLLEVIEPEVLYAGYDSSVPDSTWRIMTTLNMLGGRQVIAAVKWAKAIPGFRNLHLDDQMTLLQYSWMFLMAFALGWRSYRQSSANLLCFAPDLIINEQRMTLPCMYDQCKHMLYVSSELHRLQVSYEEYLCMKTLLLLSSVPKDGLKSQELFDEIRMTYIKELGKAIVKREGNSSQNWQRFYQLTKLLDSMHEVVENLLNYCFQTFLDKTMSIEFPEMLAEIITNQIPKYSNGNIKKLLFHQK
Chain of Androgen receptor (Homo sapiens) (P10275 whole entry, looked up): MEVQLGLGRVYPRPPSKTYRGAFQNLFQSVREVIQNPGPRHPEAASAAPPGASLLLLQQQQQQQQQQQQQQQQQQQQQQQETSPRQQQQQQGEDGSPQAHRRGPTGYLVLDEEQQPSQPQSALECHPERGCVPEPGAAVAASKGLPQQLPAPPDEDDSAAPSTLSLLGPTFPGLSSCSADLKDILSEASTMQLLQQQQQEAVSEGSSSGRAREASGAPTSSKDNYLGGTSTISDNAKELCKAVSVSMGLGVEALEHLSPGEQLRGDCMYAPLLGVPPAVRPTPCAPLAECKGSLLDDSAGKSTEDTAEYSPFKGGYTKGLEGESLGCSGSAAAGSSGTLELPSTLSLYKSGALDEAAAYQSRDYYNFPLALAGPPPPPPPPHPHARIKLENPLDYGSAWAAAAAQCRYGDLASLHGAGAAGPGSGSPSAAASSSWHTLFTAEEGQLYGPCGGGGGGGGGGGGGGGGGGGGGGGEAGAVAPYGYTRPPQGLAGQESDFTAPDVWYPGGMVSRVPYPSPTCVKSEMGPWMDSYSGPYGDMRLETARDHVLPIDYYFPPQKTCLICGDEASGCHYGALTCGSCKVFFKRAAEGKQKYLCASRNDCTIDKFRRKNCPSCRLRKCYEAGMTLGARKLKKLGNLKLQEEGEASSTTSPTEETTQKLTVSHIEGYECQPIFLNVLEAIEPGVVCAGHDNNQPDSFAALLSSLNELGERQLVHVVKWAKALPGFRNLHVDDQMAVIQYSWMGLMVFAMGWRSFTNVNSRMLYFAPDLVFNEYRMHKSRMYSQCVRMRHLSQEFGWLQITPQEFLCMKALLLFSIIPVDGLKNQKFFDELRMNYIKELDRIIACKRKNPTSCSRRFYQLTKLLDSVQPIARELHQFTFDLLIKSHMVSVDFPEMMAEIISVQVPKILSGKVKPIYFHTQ

CCOC(=O)c1cnc2c(cnn2CC)c1NN=C(C)C
inactive: outcome [1] | outcome [2] | outcome [3] | outcome [4] | outcome [5] | outcome [6] | outcome [7] | outcome [8] | outcome [9]

[K+]
inactive: outcome [1] | outcome [2] | outcome [3] | outcome [4] | outcome [5] | outcome [6] | outcome [7] | Potency [10] | Potency [11] | outcome [8] | Potency [12] | Potency [13] | Potency [14] | outcome [9] | Potency [15]

O=C(O)Cc1csc(-c2ccc(Cl)cc2)n1
inactive: outcome [1] | outcome [2] | outcome [3] | outcome [4] | outcome [5] | outcome [6] | outcome [7] | outcome [8] | Potency [13] | Potency [14] | Potency [16] | Potency [17] | Potency [15] | outcome [18]

CCC(C)(CCCC(C)C)OC(C)=O (stereo not given)
inactive: outcome [1] | outcome [2] | outcome [3] | outcome [4] | outcome [5] | outcome [6] | outcome [7] | Potency [10] | Potency [11] | outcome [8] | Potency [12] | Potency [13] | Potency [15]

CC[C@H]1OC(=O)[C@H](C)[C@@H](O[C@H]2C[C@@](C)(OC)[C@@H](O)[C@H](C)O2)[C@H](C)[C@@H](O[C@@H]2O[C@H](C)C[C@H](N(C)C)[C@H]2O)[C@](C)(OC)C[C@@H](C)C(=O)[C@H](C)[C@@H](O)[C@]1(C)O
inactive: outcome [1] | outcome [2] | outcome [3] | outcome [4] | outcome [5] | outcome [6] | Potency [10] | Potency [11] | outcome [8] | Potency [13] | outcome [9] | Potency [15]

CC1=CCC(O)(C(C)C)CC1 (stereo not given)
inactive: outcome [1] | outcome [2] | outcome [3] | outcome [4] | outcome [5] | outcome [6] | outcome [7] | Potency [10] | Potency [11] | outcome [8] | Potency [12] | Potency [13] | outcome [9] | Potency [15]

O=C(CO)[C@@H](O)[C@H](O)[C@@H](O)CO
inactive: outcome [1] | outcome [2] | outcome [3] | outcome [4] | outcome [5] | outcome [6] | outcome [7] | Potency [10] | Potency [11] | outcome [8] | Potency [13] | outcome [9] | Potency [15]

CC(C(=O)O)c1cccc(Oc2ccccc2)c1 (stereo not given)
inactive: fluorescence, % of fluorescein [1] 0.0474% [at 18.6 µM] | fluorescence, % of fluorescent control [2] -0.022% [at 18.6 µM] | activity change [3] 0.0987% [at 18.6 µM] | fluorescence, % of fluorescent control [19] -0.0434% [at 18.6 µM] | fluorescence, % of fluorescent control [5] -0.0014% [at 18.6 µM] | fluorescence, % of fluorescein control [6] 0.0607% [at 18.6 µM] | fluorescence, % of fluorescent control [7] -0.0143% [at 18.6 µM] | outcome [8] | Potency [12] | Potency [13] | Potency [14] | outcome [9] | Potency [15]

Cc1ccc(C(=O)Nc2ccc(S(=O)(=O)O)c3cc(S(=O)(=O)O)cc(S(=O)(=O)O)c23)cc1NC(=O)c1cccc(NC(=O)Nc2cccc(C(=O)Nc3cc(C(=O)Nc4ccc(S(=O)(=O)O)c5cc(S(=O)(=O)O)cc(S(=O)(=O)O)c45)ccc3C)c2)c1
inactive: outcome [1] | outcome [2] | outcome [4] | outcome [5] | outcome [6] | outcome [7] | Potency [10] | Potency [11] | outcome [8] | Potency [13] | outcome [9]

COC(=O)C1=C(C)NC(C)=C(C(=O)OC(C)C)C1c1cccc2nonc12 (stereo not given)
inactive: fluorescence, % of fluorescein [1] -0.0539% [at 18.6 µM] | fluorescence, % of fluorescent control [2] 0.0173% [at 18.6 µM] | fluorescence, % of fluorescent control [19] -0.0484% [at 18.6 µM] | fluorescence, % of Rose Bengal [4] -0.0514% [at 18.6 µM] | fluorescence, % of fluorescent control [5] -0.0347% [at 18.6 µM] | fluorescence, % of fluorescein control [6] -0.0109% [at 18.6 µM] | fluorescence, % of fluorescent control [7] 0.0339% [at 18.6 µM] | Potency [10] | outcome [8] | Potency [12] | Potency [13] | Potency [16] | outcome [20] | Potency [17] | Potency [15] | outcome [18]

CCCCCCC1CCC(=O)O1 (stereo not given)
inactive: outcome [1] | outcome [2] | outcome [19] | outcome [4] | outcome [5] | outcome [6] | outcome [7] | outcome [8] | Potency [13] | Potency [14] | outcome [9] | Potency [15]

C=C(C)C(=O)OCC1CCCO1 (stereo not given)
inactive: outcome [1] | outcome [2] | outcome [19] | outcome [4] | outcome [5] | outcome [6] | outcome [7] | Potency [10] | Potency [11] | outcome [8] | Potency [12] | Potency [13] | Potency [14] | outcome [9] | Potency [15]

CCCOC(=O)CC
inactive: outcome [1] | outcome [2] | outcome [19] | outcome [4] | outcome [5] | outcome [6] | outcome [7] | Potency [11] | outcome [8] | Potency [12] | Potency [13] | Potency [14] | outcome [9] | Potency [16] | outcome [20] | Potency [17] | Potency [15] | outcome [18]

CCO[Si](OCC)(OCC)c1ccccc1
inactive: outcome [1] | outcome [2] | outcome [19] | outcome [4] | outcome [5] | outcome [6] | outcome [7] | Potency [10] | Potency [11] | outcome [8] | Potency [12] | Potency [13] | Potency [14] | outcome [9] | Potency [15]
